Measurements taken from the supplement of paper PMC11732987, “Enantioselective OTUD7B fragment discovery through chemoproteomics screening and high-throughput optimisation” (Communications Chemistry, 2025).

How the values were obtained:
Assay in all cases: log2 ratio of Biotin-Ahx-Ub-VS probe labelling (fragment/DMSO); higher = less target engagement (more negative = stronger competition), active = hit call of the paper (q ≤ 0.05, log2 ratio ≤ -1)
Settings in all cases: compound concentration: 200 uM; treatment time: 3 h
ALG13 = molecular target: T1, ALG13 (UniProt Q9NP73)
T1 sequence (whole entry): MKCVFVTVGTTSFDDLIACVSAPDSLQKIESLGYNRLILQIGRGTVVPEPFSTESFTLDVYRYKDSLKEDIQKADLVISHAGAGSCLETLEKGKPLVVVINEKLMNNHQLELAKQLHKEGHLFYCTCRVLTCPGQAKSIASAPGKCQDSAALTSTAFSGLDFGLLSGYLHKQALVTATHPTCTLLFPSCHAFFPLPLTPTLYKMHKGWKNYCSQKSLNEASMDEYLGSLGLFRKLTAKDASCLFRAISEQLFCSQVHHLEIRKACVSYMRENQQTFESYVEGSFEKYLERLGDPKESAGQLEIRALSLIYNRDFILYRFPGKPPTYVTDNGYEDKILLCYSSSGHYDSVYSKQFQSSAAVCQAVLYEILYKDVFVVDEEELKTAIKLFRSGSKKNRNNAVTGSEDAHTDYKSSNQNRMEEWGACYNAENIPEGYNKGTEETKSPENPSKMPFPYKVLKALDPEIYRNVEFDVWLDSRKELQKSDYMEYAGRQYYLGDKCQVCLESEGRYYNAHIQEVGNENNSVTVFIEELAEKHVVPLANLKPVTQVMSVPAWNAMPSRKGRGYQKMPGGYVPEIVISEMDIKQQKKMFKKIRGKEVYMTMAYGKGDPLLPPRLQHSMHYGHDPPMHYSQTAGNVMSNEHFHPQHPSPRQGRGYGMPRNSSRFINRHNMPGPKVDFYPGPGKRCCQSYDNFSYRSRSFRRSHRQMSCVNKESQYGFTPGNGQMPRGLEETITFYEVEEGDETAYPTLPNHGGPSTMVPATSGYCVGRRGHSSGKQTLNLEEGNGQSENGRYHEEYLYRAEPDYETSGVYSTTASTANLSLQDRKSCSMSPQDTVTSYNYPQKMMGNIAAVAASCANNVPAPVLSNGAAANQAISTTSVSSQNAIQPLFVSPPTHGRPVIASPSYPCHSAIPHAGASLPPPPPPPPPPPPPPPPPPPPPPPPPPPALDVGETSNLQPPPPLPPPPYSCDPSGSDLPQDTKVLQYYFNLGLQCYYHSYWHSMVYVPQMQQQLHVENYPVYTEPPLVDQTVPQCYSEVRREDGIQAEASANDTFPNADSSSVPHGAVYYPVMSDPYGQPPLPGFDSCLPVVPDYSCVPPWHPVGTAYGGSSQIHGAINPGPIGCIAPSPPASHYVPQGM
In short: (§1)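 Triplicate samples of HEK293T lysate, 495 µg each, received fragment at 200 µM or vehicle for 3 h, followed by Biotin-Ahx-Ub-VS (0.5 µM final) for 1 h. After NeutrAvidin enrichment of labelled DUBs and LysC/trypsin digestion, peptides were run by diaPASEF LC-MS/MS. The values are average log2 fragment/vehicle ratios from global-median-normalised Spectronaut label-free quantities, tested by unpaired t-test on proteins having ≥2 unique peptides.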

ATXN3 = ATXN3 (UniProt P54252)
In short: as §1

BAP1 = molecular target: T2, BAP1 (UniProt Q92560)
T2 sequence (whole entry): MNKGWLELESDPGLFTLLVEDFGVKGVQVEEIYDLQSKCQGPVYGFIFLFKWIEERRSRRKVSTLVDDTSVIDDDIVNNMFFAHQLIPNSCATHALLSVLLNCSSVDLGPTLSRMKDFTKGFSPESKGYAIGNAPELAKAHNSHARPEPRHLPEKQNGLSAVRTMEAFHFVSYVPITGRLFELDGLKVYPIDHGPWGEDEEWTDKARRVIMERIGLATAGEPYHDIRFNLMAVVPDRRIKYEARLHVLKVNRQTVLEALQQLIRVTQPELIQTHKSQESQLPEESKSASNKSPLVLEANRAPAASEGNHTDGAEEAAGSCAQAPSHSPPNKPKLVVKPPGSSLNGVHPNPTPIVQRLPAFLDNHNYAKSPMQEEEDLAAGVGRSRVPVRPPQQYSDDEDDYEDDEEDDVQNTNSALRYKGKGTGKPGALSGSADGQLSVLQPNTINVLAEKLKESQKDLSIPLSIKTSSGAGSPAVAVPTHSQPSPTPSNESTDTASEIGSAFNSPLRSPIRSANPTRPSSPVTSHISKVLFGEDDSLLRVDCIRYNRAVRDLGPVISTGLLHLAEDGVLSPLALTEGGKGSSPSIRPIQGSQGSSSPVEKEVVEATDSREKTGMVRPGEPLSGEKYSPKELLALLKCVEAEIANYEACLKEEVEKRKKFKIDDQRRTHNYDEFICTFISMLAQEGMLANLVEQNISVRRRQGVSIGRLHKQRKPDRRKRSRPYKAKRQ
In short: as §1

EIF3F = EIF3F (UniProt O00303)
In short: as §1

EIF3H = EIF3H (UniProt O15372)
In short: as §1

FAM105A = molecular target: T3, FAM105A (UniProt Q9NUU6)
T3 sequence (whole entry): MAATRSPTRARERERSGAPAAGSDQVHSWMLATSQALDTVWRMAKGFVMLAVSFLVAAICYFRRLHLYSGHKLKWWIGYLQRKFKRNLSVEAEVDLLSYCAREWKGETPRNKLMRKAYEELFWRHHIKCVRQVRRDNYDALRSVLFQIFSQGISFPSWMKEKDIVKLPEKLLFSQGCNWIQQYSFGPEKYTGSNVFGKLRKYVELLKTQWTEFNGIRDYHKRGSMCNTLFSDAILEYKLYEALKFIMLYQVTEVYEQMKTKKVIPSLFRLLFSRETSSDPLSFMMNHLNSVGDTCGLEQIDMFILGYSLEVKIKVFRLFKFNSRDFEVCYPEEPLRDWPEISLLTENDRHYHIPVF
In short: as §1

OTUB1 = OTUB1 (UniProt Q96FW1)
In short: as §1

OTUD4 = molecular target: T4, OTUD4 (UniProt Q01804)
T4 sequence (whole entry): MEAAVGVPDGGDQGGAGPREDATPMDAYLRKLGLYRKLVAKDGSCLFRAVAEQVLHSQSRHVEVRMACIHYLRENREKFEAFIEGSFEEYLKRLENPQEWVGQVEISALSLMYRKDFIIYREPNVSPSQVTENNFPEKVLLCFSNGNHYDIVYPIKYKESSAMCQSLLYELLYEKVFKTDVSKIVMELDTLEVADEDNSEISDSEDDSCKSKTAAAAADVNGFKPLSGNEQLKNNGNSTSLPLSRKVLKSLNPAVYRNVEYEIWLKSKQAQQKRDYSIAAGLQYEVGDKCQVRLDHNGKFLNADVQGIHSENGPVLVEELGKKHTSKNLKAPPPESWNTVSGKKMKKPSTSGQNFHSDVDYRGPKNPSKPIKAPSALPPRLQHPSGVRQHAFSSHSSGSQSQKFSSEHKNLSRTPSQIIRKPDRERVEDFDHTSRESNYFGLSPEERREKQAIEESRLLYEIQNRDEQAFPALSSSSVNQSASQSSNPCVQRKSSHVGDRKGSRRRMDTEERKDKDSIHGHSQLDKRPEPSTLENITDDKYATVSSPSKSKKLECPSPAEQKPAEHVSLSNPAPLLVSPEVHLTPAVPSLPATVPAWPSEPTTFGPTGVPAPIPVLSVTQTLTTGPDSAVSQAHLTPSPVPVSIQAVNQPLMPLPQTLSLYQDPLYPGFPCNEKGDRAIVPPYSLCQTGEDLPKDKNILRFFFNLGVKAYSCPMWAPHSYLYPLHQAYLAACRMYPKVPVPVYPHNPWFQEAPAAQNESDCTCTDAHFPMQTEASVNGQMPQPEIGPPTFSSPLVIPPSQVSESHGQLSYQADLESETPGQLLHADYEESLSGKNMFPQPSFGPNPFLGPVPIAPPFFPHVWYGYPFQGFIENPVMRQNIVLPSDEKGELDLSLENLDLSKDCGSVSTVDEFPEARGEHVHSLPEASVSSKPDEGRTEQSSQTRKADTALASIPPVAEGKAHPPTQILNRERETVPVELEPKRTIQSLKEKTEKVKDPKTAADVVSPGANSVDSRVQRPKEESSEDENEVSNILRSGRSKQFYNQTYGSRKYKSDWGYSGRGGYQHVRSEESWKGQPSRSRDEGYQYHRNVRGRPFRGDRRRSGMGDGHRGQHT
In short: as §1

OTUD5 = molecular target: T5, OTUD5 (UniProt Q96G74)
T5 sequence (whole entry): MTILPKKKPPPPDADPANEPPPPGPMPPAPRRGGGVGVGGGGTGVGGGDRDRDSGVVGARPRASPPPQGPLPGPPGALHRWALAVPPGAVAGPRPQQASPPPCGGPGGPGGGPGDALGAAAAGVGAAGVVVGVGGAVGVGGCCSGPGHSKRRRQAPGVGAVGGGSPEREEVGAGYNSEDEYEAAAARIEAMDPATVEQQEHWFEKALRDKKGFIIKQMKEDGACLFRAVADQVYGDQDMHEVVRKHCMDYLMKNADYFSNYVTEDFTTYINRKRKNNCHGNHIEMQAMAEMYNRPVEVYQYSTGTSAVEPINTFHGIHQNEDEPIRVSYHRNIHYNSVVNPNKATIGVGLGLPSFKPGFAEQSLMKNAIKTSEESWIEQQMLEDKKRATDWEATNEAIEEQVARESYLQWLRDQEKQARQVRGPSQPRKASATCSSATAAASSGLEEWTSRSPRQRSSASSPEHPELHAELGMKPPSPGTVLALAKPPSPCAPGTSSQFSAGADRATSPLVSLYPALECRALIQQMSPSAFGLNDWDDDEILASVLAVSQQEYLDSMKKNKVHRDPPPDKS
In short: as §1

Measured: log2 ratio of Biotin-Ahx-Ub-VS probe labelling

EIF3F, sequence (O00303 whole entry): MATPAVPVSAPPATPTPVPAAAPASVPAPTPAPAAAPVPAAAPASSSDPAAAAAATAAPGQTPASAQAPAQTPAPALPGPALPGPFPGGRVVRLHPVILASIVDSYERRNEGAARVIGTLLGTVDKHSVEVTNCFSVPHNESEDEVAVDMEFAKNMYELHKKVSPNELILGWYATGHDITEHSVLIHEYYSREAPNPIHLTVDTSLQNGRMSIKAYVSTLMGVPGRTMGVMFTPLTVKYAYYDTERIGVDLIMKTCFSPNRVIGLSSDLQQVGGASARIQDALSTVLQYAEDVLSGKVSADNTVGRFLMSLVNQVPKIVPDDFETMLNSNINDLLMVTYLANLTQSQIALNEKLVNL
EIF3H, sequence (O15372 whole entry): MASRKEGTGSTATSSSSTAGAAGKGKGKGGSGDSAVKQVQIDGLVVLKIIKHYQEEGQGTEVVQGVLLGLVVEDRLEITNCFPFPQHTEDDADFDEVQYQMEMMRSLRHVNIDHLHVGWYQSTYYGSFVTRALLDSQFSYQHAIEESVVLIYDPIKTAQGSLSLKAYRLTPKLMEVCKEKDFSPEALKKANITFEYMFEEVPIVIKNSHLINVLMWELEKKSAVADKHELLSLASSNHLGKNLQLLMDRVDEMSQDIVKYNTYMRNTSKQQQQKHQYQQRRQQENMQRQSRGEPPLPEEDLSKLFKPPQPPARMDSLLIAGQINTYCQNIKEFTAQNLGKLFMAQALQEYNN
OTUB1, sequence (Q96FW1 whole entry): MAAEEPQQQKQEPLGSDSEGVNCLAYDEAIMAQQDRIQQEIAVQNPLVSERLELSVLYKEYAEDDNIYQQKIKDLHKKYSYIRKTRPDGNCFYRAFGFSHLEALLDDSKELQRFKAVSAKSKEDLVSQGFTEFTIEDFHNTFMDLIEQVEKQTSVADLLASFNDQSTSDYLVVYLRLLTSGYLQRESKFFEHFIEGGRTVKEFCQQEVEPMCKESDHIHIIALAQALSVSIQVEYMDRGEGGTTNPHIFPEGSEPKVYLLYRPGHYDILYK
ATXN3, sequence (P54252 whole entry): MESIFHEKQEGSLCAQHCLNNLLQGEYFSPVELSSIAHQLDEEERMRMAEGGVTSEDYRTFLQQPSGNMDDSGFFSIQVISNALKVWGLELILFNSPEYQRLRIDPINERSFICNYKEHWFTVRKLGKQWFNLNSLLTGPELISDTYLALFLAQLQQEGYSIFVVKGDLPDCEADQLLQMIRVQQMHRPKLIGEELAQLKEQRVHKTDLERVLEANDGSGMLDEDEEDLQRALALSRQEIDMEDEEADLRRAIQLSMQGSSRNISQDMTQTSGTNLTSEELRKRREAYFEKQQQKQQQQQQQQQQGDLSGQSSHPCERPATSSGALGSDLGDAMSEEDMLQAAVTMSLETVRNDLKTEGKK

CS(=O)(=O)N1CCCN(C(=O)CCl)CC1
inactive: ALG13 -0.306 | ATXN3 -0.428 | BAP1 -0.451 | EIF3F -0.0174 | EIF3H 0.332 | FAM105A -0.12 | OTUB1 -0.478 | OTUD4 -0.3 | OTUD5 -0.335
